# The panel holds about 83,000 compounds, 20% with a hit somewhere; the sample as a whole holds those more often.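 For each line, cells grew in 96-well plates with the test compound present at a single concentration for 48 hours.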 A number with no mark means an inactive call. The source made the active and inactive calls. The calls were made as follows: active = growth percent below 10; inactive = the rest.
# Tested on: MDA-MB-468 breast
# Experiment: NCI-60 one-dose screen, 48 h (100 = growth as untreated, 0 = no growth, -100 = all killed)
# Conditions: 10 µM unless noted
row,SMILES,growth
1,C=CCCCCCCCCC(=O)[O][Sn]([CH2]CCC)([CH2]CCC)[CH2]CCC,-85.6% (active)
2,COc1cc2nc(Nc3ccc(F)cc3)nc(N)c2cc1OC,83.4%
3,O=C1c2ccccc2NC(c2cn(-c3ccccc3)nc2-c2cccs2)N1Cc1ccccc1 (stereo not given),95.4%
4,OCCN1CCOCC1,117%
5,O=C1/C(=C/c2ccccc2O)C(=S)SN1Cc1ccco1,64.7%
6,Cc1ccc(S(=O)(=O)N2CCCN(c3nc(-c4ccccc4)nc4nc(-c5ccccc5)oc34)CC2)cc1,109%
7,Cc1ccc(/C=C/C(=O)c2ccc(NC(=O)CSc3nc4c([nH]3)c(=O)n(C)c(=O)n4C)cc2)c(C)c1,34.1%
8,CC(C)(C)OC(=O)N1CCc2c(sc3ncnc(N/N=C/c4cccc5ccccc45)c23)C1,5.85% (active)
9,CCCCC(CC)COC(=O)C[N+](C)(C)CCOC(c1ccccc1)c1ccccc1 (stereo not given),-39% (active)
10,COc1cccc(C2C3=C(COC3=O)N(CCO)c3cc4c(cc32)OCO4)c1 (stereo not given),-36.3% (active)
11,COc1ccc(C(O)(CCC(C)C)C(CN2CCOCC2)c2ccc(Cl)cc2)cc1 (stereo not given),80.6%
12,CC(C)[C@@H]1NC(=O)[C@]2(C)CSC(=N2)c2ccnc(c2)CNC(=O)C[C@@H](/C=C/CCS)OC1=O,42.7%
13,C=C(C)[C@@H]1CC[C@]2(C(=O)O)CC[C@]3(C)[C@H](CC[C@@H]4[C@@]5(C)C/C(=C/c6ccco6)C(=O)C(C)(C)[C@@H]5CC[C@]43C)[C@@H]12,-27.1% [100 µM] (active)
14,CCN(CC)CCCN1C(=O)c2c(c(C)c3c(oc4ccc(OC)cc43)c2C)C1=O,103%
15,NC1=NC(c2ccccc2)C2=C(N1)/C(=C/c1ccccc1)CCC2 (stereo not given),89.6%
16,O=C(/C=C/c1cccc(C(F)(F)F)c1)Nc1cccc(C(F)(F)F)c1,55.6%
17,Cc1nn(-c2ccccc2)c(N2CCOCC2)c1/C=N/N=c1\sc2ccccc2n1C,71.6%
18,CCOC(=O)N1CCC(N=C2CSc3nnc(-c4cc(C(F)(F)F)cc(C(F)(F)F)c4)n3N2)CC1,2.22% (active)
19,COc1cccc(-c2nn(-c3ccccc3)cc2-c2ccnc(NCCNC(=O)Nc3ccccc3)c2)c1,49.7%
20,C=C1C(=O)O[C@H]2[C@H]1CC/C(COC(=O)NCc1ccccc1OC)=C\CC[C@@]1(C)O[C@@H]21,42.2%

row,SMILES,growth
1,Cc1cc(N2CCCC2)nc(NCc2cc(Nc3ccnc4cc(Cl)ccc34)ccc2F)n1,-58.7% (active)
2,COc1ccc(C2CC(c3ccc(Nc4ccnc5cc(Cl)ccc45)cc3)=NN2C(C)=O)cc1 (stereo not given),65.3%
3,CCCCCCCCCCCCCCCCN(C(C)c1ccccc1)S(=O)(=O)c1ccc(OC)c(N)c1 (stereo not given),119%
4,COc1cc(/C(Cl)=C/C=C/C(=O)c2c(C)[n+]([O-])c3ccc(Cl)cc3[n+]2[O-])cc(OC)c1OC,-11.2% (active)
5,Cc1cc(C(=O)c2ccc(Cl)cc2)ccc1O,96.1%
6,O=S(=O)(Nc1ccc(C2CC2)cc1)c1ccc(-c2cnc(C3CC3)o2)cc1,18.4%
7,O=C1CCC(N2Cc3c(C#CCCCNC(=O)c4cc5c(o4)C(=O)c4ccccc4C5=O)cccc3C2=O)C(=O)N1 (stereo not given),-47.1% (active)
8,CC(C)=CCC[C@](C)(O)C1CC[C@]2(C)[C@@H]1CC[C@@H]1[C@@]3(C)CC/C(=N\OCCC#N)C(C)(C)[C@@H]3CC[C@]12C (stereo not given in full),83.2%
9,NC(=O)Cc1nc(O)cc(=O)[nH]1,111%
10,CC(C)(C)n1cc(-c2ccnc(NCCCNS(=O)(=O)c3cccc(F)c3)c2)c(-c2cccc(O)c2)n1,25.9%
11,CCCCn1c(-c2ccc(F)cc2)nc2cc(OC)c(OC)cc2c1=O,115%
12,O=C1OCc2cccc3cccc1c23,104%
13,CCOc1ccc(-c2cc(C3(S(=O)(=O)c4ccc(C)cc4)CC=CC3)on2)cc1,72%
14,CC(C)(C)[Si](C)(C)OC1[C@@H](O[Si](C)(C)C(C)(C)C)[C@@H](CNC(=O)NC(=O)C(F)(F)F)O[C@H]1n1cnc2c(NC(=O)Nc3ccccc3)ncnc21 (stereo not given in full),102%
15,COc1ccc(C2CC(=O)Nc3c2c(C)nn3-c2nc3ccccc3[nH]2)cc1OC (stereo not given),59.6%
16,Cn1c(/C=C/[N+](=O)[O-])cc2ccccc21,-36.6% (active)
17,COc1cc2c3c(cc4c5c(ccc4c3c1OC)OCO5)N(CCN(C)C)C2=O,-48.8% (active)
18,CCN1C(=O)N(CC)C2C1NN=c1s/c(=C\c3cccnc3)c(=O)n12 (stereo not given),23.3%
19,COc1ccc(/C=N/Nc2cc(=O)[nH]c3ccc(C)cc23)cc1,101%
20,Cc1ccc(Nc2c(C(N)=O)cnc3ccc(-c4csc(N)n4)cc23)cc1,83.9%
